Screening results from PubChem BioAssay.
Compounds with a hit are over-represented: about 9.4% of the library has one in this group of screens.
Pf growth 48h = inhibits P. falciparum growth in the first generation, 48 h; P. falciparum luciferase growth in erythrocytes, 48 h; Potency, µM (titrated, usually from 28.7 µM), for the others: top-dose activity change, negative = inhibition, actives largely listed as inhibitors; hit rate 5.9% among 310,000; AID 504832; also: % is scaled to controls: 0 for no effect and ±100 for the full control effect
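Erythrocytes infected with P. falciparum carrying an integrated firefly luciferase reporter (2% hematocrit, 0.1% parasitemia final) were exposed to compounds in RPMI 1640 with 0.5% Albumax at 37 C, 5% CO2. Growth inhibition was scored as reduced luminescence.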
SARS PLpro yeast = inhibitors of SARS-CoV papain-like protease in yeast; S. cerevisiae expressing SARS-CoV PLpro, growth rescue; Potency, µM (doses to about 32.9 µM), for the others: at the highest dose activity, positive = growth rescue, actives largely listed as activators; hit rate 0.19% among 330,000; calls by dose curve; also: 0% is about no effect; nearly all actives have a fitted effect of over 55% in size
Pf growth 96h = inhibits malaria parasite growth, 96 h; P. falciparum luciferase reporter growth, 96 h; Potency, µM (top dose mostly 28.7 µM), without a hit: at the top dose activity change, negative = inhibition, hits mostly inhibitors; hit rate 6.9% among 320,000; AID 504834; also: % is scaled to controls: 0 for no effect and ±100 for the full control effect
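Luminescence readout: decreased luciferase signal marks inhibited growth of reporter-expressing P. falciparum in infected red cells (2% hematocrit, 0.05% parasitemia final), exposed to compound two generations (96 h, 37 C, 5% CO2).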
AMA1-RON2 inh = AMA1-RON2 (P. falciparum) interaction inhibition; AlphaScreen AMA1-biotinylated RON2 peptide binding; hit rate 0.2% among 360,000; AID 720542; Potency, µM (top dose mostly 58.2 µM), inactives show at the highest dose activity change, negative = inhibition, actives largely listed as inhibitors;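 also: 0% = vehicle wells and -100% = peptide control; nearly all actives have a fitted effect of over 45% in size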
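AMA1 (3D7) with his tag at 25 nM final met compounds first, then biotinylated RON2 peptide at 25 nM; detection used donor plus acceptor beads, 10 µg/mL apiece, read by AlphaScreen after 30 min at room temperature.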
* = called active by the depositor; [ ] = remark or other dose. Unless noted, calls follow the shape of the dose curve; as a rule, active = well fitted curve in the direction sought with a large enough effect; inconclusive = small, poorly fitted or top-dose-only effect, or another doubt; inactive = no such curve, though single readings can be large; an effect the other way counts as inactive or inconclusive. Potency is read from the fitted curve at half-maximal effect.

Screening Oc1ccccc1C1Nc2cccc3cccc(c23)N1 returned Pf growth 48h 13.1µM*, SARS PLpro yeast -10.7%, Pf growth 96h -7.2% and AMA1-RON2 inh -4.1%.
CCOC(=O)C1CCCN(C(=O)c2cc(S(=O)(=O)N3CCCCC3)ccc2Cl)C1 (stereo not drawn) was read as Pf growth 48h inconclusive, SARS PLpro yeast 1.8%, Pf growth 96h 10.4µM* and AMA1-RON2 inh 2.3%.
Screening Cc1cc(NC(=O)CSc2nnnn2Cc2ccccc2)no1 returned Pf growth 48h -29.0%, SARS PLpro yeast 12.0% and AMA1-RON2 inh 6.9%.
COc1cccc(NC(=O)c2ccc(NCCCN3CC(C)CC(C)C3)c([N+](=O)[O-])c2)c1 (stereo not drawn) was read as Pf growth 48h inconclusive, SARS PLpro yeast -3.0%, Pf growth 96h 3.7µM* and AMA1-RON2 inh 1.9%.
Screening CSCC[C@H](NC(=O)COc1cc2c(c3oc(=O)c(C)c(C)c13)CCC(C)(C)O2)C(=O)O returned Pf growth 48h -8.5%, SARS PLpro yeast 2.4%, Pf growth 96h -1.1% and AMA1-RON2 inh 5.5%.
`CCOc1cc(/C=N/Nc2nc(-c3cccc(S(=O)(=O)N4CCCC4)c3)cs2)ccc1O` gave Pf growth 48h 9.28µM*, SARS PLpro yeast 11.2%, Pf growth 96h 10.4µM* and AMA1-RON2 inh 3.3%.
For N#CC1=C(N)Oc2ccc3ccccc3c2C1c1cccnc1 (stereo not drawn) the results were Pf growth 48h -21.9%, SARS PLpro yeast -0.4%, Pf growth 96h 0.0% and AMA1-RON2 inh -4.4%.
For C/C(=N\NC(=O)c1nnn(-c2nonc2N)c1-c1ccc2c(c1)OCO2)c1ccc(F)cc1 the results were Pf growth 48h inconclusive, SARS PLpro yeast -4.0%, Pf growth 96h 4.65µM* and AMA1-RON2 inh -1.2%.
`CC1(C(=O)N/N=C/c2ccccc2)CC1(Cl)Cl` (stereo not drawn) gave Pf growth 48h 0.1%, SARS PLpro yeast -0.7%, Pf growth 96h 3.29µM* and AMA1-RON2 inh 3.0%.
`COC(=O)C1=CN(c2ccc(OC)cc2)C=C(C(=O)OC)C1c1cccc(F)c1` gave Pf growth 48h inconclusive, SARS PLpro yeast 0.4%, Pf growth 96h -6.2% and AMA1-RON2 inh 51.0%.
For COc1ccc(C)cc1N1CC(C(=O)OCc2nc(N)nc(Nc3ccccc3C)n2)CC1=O (stereo not drawn) the results were Pf growth 48h -26.4%, SARS PLpro yeast 0.1%, Pf growth 96h 1.9% and AMA1-RON2 inh -7.1%.
O=C(COC(=O)/C=C/c1cccc(Br)c1)NCCC1=CCCCC1 was read as Pf growth 48h 26.3%, SARS PLpro yeast inconclusive, Pf growth 96h -25.4% and AMA1-RON2 inh -4.7%[11.6 µM].
For Cc1ccnc(NC(=O)CCCc2ccc(N(CCCl)CCCl)cc2)n1 the results were AMA1-RON2 inh -1.4%.
`O=[N+]([O-])c1ccc(NC(=S)NCc2ccncc2)cc1` gave Pf growth 48h 7.9%, SARS PLpro yeast -2.3%, Pf growth 96h inconclusive and AMA1-RON2 inh -12.6%.
For C#CCOCCOCCOCCNc1nc(N2CCN(C(=O)CCCCCCCCCCNC(=O)[C@@H](CCC(=O)O)n3cc(CCCCCN)nn3)CC2)nc(N2CCN(C(=O)CCCCCCCCCCNC(=O)[C@H](CCCCN)n3cc(C[C@@H](C)CC)nn3)CC2)n1 the results were Pf growth 48h 5.86µM*, SARS PLpro yeast 2.0%, Pf growth 96h inconclusive and AMA1-RON2 inh inconclusive.
For COc1ccc(CCNCc2cccc(C(F)(F)F)c2)cc1OC the results were Pf growth 48h -16.1%, SARS PLpro yeast 0.3%, Pf growth 96h 39.2% and AMA1-RON2 inh -0.7%.
`Cc1ccc(C)c(OCC(=O)N/N=C/c2c(C)nn(-c3ccccc3)c2Cl)c1` gave Pf growth 48h -13.9% and SARS PLpro yeast -4.6%.
`Cc1ccccc1NC(=S)N(CCCN1CCC(C)CC1)Cc1ccco1` gave Pf growth 48h -25.6%, SARS PLpro yeast -6.4%, Pf growth 96h 13.1µM* and AMA1-RON2 inh -2.7%.
`Cc1ccc(C(=O)NC(C(=O)NC2CCCC2)c2ccccc2)cc1` (stereo not drawn) gave Pf growth 48h 6.5%, SARS PLpro yeast -2.5%, Pf growth 96h -2.9% and AMA1-RON2 inh -1.6%.
Cc1ccc(C(C)C)c(OCC(O)CNC2CCCC2)c1 (stereo not drawn) was read as Pf growth 48h 5.22µM*, SARS PLpro yeast -2.9%, Pf growth 96h -14.7% and AMA1-RON2 inh -2.8%.
Screening O=c1c2c(nc3n1CCCCC3)-c1ccccc1CC21CCCCC1 returned Pf growth 48h -16.6%, SARS PLpro yeast 9.7%, Pf growth 96h 8.28µM* and AMA1-RON2 inh -2.4%.
For Cc1cc(N=Nc2ccc(Cl)cc2)cc(CN2CCCC2)c1O the results were Pf growth 48h 0.233µM*, SARS PLpro yeast 0.0%, Pf growth 96h 0.294µM* and AMA1-RON2 inh inconclusive.
`COc1ccccc1NS(=O)(=O)c1cccc(C(=O)N2CCN(C/C=C/c3ccccc3)CC2)c1` gave Pf growth 48h 5.86µM*, SARS PLpro yeast -4.7%, Pf growth 96h 8.28µM* and AMA1-RON2 inh 13.5%.
For Cc1[nH]nc(SCC(=O)Nc2cccc(O)c2)c1[N+](=O)[O-] the results were Pf growth 48h inactive, SARS PLpro yeast 1.7%, Pf growth 96h inconclusive and AMA1-RON2 inh 7.1%.
Screening Cc1cccc(C)c1NC(=O)Nc1nc(C(N)c2ccccc2Cl)cs1 (stereo not drawn) returned AMA1-RON2 inh 35.0%.
For CCN(Cc1cc2ccccc2[nH]c1=O)C(=O)C1CCCCC1 the results were Pf growth 48h -11.8%, SARS PLpro yeast -2.2%, Pf growth 96h 9.3% and AMA1-RON2 inh 0.6%.
Screening CC(=O)c1ccc(OCC(=O)N2CCN(S(=O)(=O)c3ccc(C)cc3C)CC2)cc1 returned Pf growth 48h inconclusive, SARS PLpro yeast -5.8%, Pf growth 96h 9.28µM* and AMA1-RON2 inh -1.9%.
CCN(CC)CCCN(Cc1cc2cc3c(cc2[nH]c1=O)OCO3)C(=S)NCc1ccco1 was read as Pf growth 48h inconclusive, SARS PLpro yeast 0.4%, Pf growth 96h -15.9% and AMA1-RON2 inh 2.7%.
For CCN1CCN(S(=O)(=O)c2ccc(Cl)c(C(=O)N(C)Cc3ccc(F)cc3)c2)CC1 the results were Pf growth 48h 2.9%, SARS PLpro yeast -1.3%, Pf growth 96h -15.9% and AMA1-RON2 inh -1.7%.
`COc1ccc(Cn2c(O)c(C=NCCN3CCOCC3)c(=O)[nH]c2=O)cc1` gave Pf growth 48h 20.9%, SARS PLpro yeast -7.2%, Pf growth 96h 115.2% and AMA1-RON2 inh 21.4%.
Screening CCCc1ccc(C(C)NC(=S)NC2CCCCC2)cc1 (stereo not drawn) returned Pf growth 48h 13.1µM*, SARS PLpro yeast -1.8%, Pf growth 96h 32.9% and AMA1-RON2 inh 3.0%.
